Measurements: ChEMBL document CHEMBL3988442, “University of Dundee, Small-Polar-MMV Screening Library” (2021)
About 13,000 (27%) of roughly 48,000 compounds showed an effect of 50% or more. Some of the results follow.

Each compound was assayed on Wolbachia pipientis (assay: Anti-Wolbachia Cell-Based Screen). Conditions: 5 µM.
Type: functional
Set-up: scale not given: in the data most compounds retested in dose-response had high values
With `Cc1ccc(CN2CCc3ncnc(C4CCOC4)c3CC2)s1.O=C(O)C(F)(F)F` (stereo not given) the “Percent Effect” value was -17.37%.
For `Cc1cc(-c2nccn2CCN2CCCCC2CO)oc1C` (stereo not given), the “Percent Effect” value was 12.23%.
With `Cc1cc(NC(=O)NCC(c2ccc(C)o2)N2CCOCC2)n(C)n1` (stereo not given) the “Percent Effect” value was 126.3%.
With `COc1ccc(-c2nc(C3(NC(=O)OC(C)(C)C)CCC3)no2)cn1` the “Percent Effect” value was 3.682%.
In the case of `O=C1CCCN1Cc1ncn2c1CN(C(=O)Cc1cccs1)CCC2`, the “Percent Effect” value is reported as 106.6%.
In the case of `CN1CCC(c2[nH]ncc2S(C)(=O)=O)CC1`, the “Percent Effect” value is reported as 125.9%.
For `Cn1c(CS(=O)(=O)c2ccc(Cl)cc2)cc(=O)n(C)c1=O`, the “Percent Effect” value was 2.461%.
With `Cc1cnc(CNC(=O)[C@@]23CCO[C@@H]2CCNC3)cn1.O=C(O)C(F)(F)F` the “Percent Effect” value was 84.34%.
For `Cc1cscc1C(=O)NC1CC(=O)N(C(C)C)C1=O` (stereo not given), the “Percent Effect” value was -19.94%.
With `CN(Cc1cc2n(n1)CCN(C(=O)[C@H]1CCCO1)C2)Cc1nccs1` the “Percent Effect” value was 100.4%.
In the case of `CC1(C)Cc2c(cnn2-c2ccccc2)C(NC2CCSCC2)C1` (stereo not given), the “Percent Effect” value is reported as 2.86%.
In the case of `O=C(N1CCC(Oc2ccncc2)C1)C1(c2cccc(F)c2)CC1` (stereo not given), the “Percent Effect” value is reported as -3.42%.
For `COCC1CC2(CCN(Cc3cnn(C)c3)CC2)CN1C(C)C.O=C(O)C(F)(F)F.O=C(O)C(F)(F)F` (stereo not given), the “Percent Effect” value was -6.847%.
With `CCc1ccc(-c2c(C)c(-c3cnn(C)c3)nc(N)c2C#N)o1` the “Percent Effect” value was 7.382%.
For `OC1(CN2CCCC2)CCCN(c2ncnc3[nH]cnc23)C1` (stereo not given), the “Percent Effect” value was -10.69%.
`CC(NCC1CCN(CCO)CC1)c1ccc(Cl)cc1` (stereo not given) was tested, and the “Percent Effect” value was 5.926%.
`CNC(=O)c1ccc(CN2CCC(N(C)Cc3noc(C)n3)C2)cc1` (stereo not given) was tested, and the “Percent Effect” value was 12.29%.
With `CNC(=O)N1CC[C@@H]2CN(Cc3cccc(Cl)c3)S(=O)(=O)[C@@H]2CC1` the “Percent Effect” value was -6.007%.
With `CC(=O)N(CCc1ccccc1)CC(=O)NC(C)(C)C#N` the “Percent Effect” value was -33.05%.
With `CCc1ccccc1OCCN(C)C(=O)CCN1CCCCO1` the “Percent Effect” value was -13.9%.
With `COc1ccc(S(=O)(=O)Nc2cccnc2-n2cncn2)c(C)c1` the “Percent Effect” value was -3.562%.
In the case of `Cc1cccc(CN2C[C@@H]3OCCN(c4ccnc(N(C)C)n4)[C@@H]3C2)c1.O=C(O)C(F)(F)F`, the “Percent Effect” value is reported as 91.52%.
`CCOc1cccc2c1OCC(=O)N(c1ccc3c(c1)OCO3)C2` was tested, and the “Percent Effect” value was 112.1%.
For `CN(C)CCN1CCOCC2(CCCN(C(=O)c3cccn3C)C2)C1.O=C(O)C(F)(F)F.O=C(O)C(F)(F)F` (stereo not given), the “Percent Effect” value was -8.448%.
`O=C(O)C(F)(F)F.c1ccc(NC[C@@H]2CCC[C@@H]3CN(c4ncccn4)C[C@@H]32)nc1` was tested, and the “Percent Effect” value was 13.12%.
For `Cn1cc(CN2CCc3onc(C(=O)N4CCCC4)c3C2)cn1.O=C(O)C(F)(F)F`, the “Percent Effect” value was 123%.
For `COCCN1CCN(Cc2ccc(F)c(C)c2)[C@H]2CS(=O)(=O)C[C@H]21`, the “Percent Effect” value was -0.5112%.
With `COc1ccc(CN(CC2CCCO2)C(=O)CN2CCCCC2=O)cc1` (stereo not given) the “Percent Effect” value was 3.552%.
`COc1ccc(CC(C)Nc2cccc(SC)c2)cc1` (stereo not given) was tested, and the “Percent Effect” value was 111.5%.
For `CCCC(=O)N1CCC(c2cc[nH]n2)C1` (stereo not given), the “Percent Effect” value was 112.5%.
`CC(C)(C)NC(=O)C1CSCN1S(=O)(=O)c1ccc(F)cc1` (stereo not given) was tested, and the “Percent Effect” value was 5.212%.
In the case of `COCc1ncn2c1CN(S(=O)(=O)Cc1ccc(C)cc1)CC2.O=C(O)C(F)(F)F`, the “Percent Effect” value is reported as 14.75%.
For `CCC(NC(=O)c1cc(CC(C)C)nn1C)c1cccc(C)n1` (stereo not given), the “Percent Effect” value was -23.09%.
`O=C1[C@H]2CC[C@H](CN(C3CCOCC3)C2)N1Cc1cscn1` was tested, and the “Percent Effect” value was -44.85%.
In the case of `COCCN(CC1CC1)c1nc(CCN)nc2ccccc12`, the “Percent Effect” value is reported as 101.5%.
For `CN(C)CCNC(=O)c1ccc(OC2CCN(C3CCC3)CC2)c(Cl)c1`, the “Percent Effect” value was -4.706%.
With `CC(C(=O)N1CCCC1)N1CCC(c2nccn2Cc2cscn2)CC1` (stereo not given) the “Percent Effect” value was 9.079%.
In the case of `CC(=O)c1cnc(NCCc2csc(-c3cnccn3)n2)nc1C`, the “Percent Effect” value is reported as -3.465%.
In the case of `COC(=O)c1cccc(C(=O)N2CCN(c3ccccc3F)CC2)n1`, the “Percent Effect” value is reported as 5.907%.
For `COCc1nc(C(=O)NS(=O)(=O)c2ccc(C)s2)cs1`, the “Percent Effect” value was -3.012%.
With `Cl.NC(C(=O)N1CCSc2ccccc2C1)c1ccccc1` (stereo not given) the “Percent Effect” value was 93.09%.
For `COc1ccc(CN2CCC[C@@H]3CN(C(=O)c4ccco4)C[C@@H]32)cc1.O=C(O)C(F)(F)F`, the “Percent Effect” value was 6.144%.
For `COc1cccc(-c2n[nH]c3c2CN(C(=O)c2oc(C)cc2C)CC3)c1`, the “Percent Effect” value was 3.438%.
`Cc1cnn(CCNCc2c(C)nn(CCO)c2C)c1` was tested, and the “Percent Effect” value was 8.317%.
In the case of `COc1ccc(CN2CCC3(CC2)NC(=O)CC3c2ccncc2)cc1.O=C(O)C(F)(F)F.O=C(O)C(F)(F)F` (stereo not given), the “Percent Effect” value is reported as 4.952%.
In the case of `CCNc1ncc(C)c(-c2cnn(C)c2)n1`, the “Percent Effect” value is reported as 108.7%.
For `COc1cc(CNc2nc(C3CC3)no2)cc(OC)c1OC`, the “Percent Effect” value was 3.811%.
`CCc1ccc(O)c(C(=O)NC2CCN(Cc3ccncc3)CC2)c1` was tested, and the “Percent Effect” value was 19.96%.
With `CN(CCNc1ncc2c(n1)CCN2c1ccccc1)S(C)(=O)=O` the “Percent Effect” value was 7.395%.
For `CC(C)N1CCC2(CCCN(c3nccc(C(F)(F)F)n3)C2)CC1.O=C(O)C(F)(F)F`, the “Percent Effect” value was -13.26%.
For `c1ccc(N2CCC(NCc3cccc4cn[nH]c34)C2)cc1` (stereo not given), the “Percent Effect” value was 2.833%.
For `O=C(CCc1cc(O)no1)N1CCCC(COc2ccc(F)cc2)C1` (stereo not given), the “Percent Effect” value was -11.68%.
With `CC(C)CN1C(=O)C2(CCN(Cc3ccsc3)C2)c2ccccc21.O=C(O)C(F)(F)F` (stereo not given) the “Percent Effect” value was 118.8%.
In the case of `Cn1c2c(ccc1=O)CC(NC(=O)Cc1ccsc1)CC2` (stereo not given), the “Percent Effect” value is reported as -9.793%.
With `CC(=O)c1cccc(C(=O)N2C[C@@H](CN3CCCCCC3)[C@@H](CO)C2)c1` the “Percent Effect” value was -7.849%.
In the case of `O=C(CN(Cc1ccco1)C1CC1)N1CCCCCC1`, the “Percent Effect” value is reported as 130.6%.
`Cc1cccc(CN2CCC3(CCCN(C(=O)NC4CC4)C3)C2=O)n1.O=C(O)C(F)(F)F` (stereo not given) was tested, and the “Percent Effect” value was 34.29%.
For `Cc1ccc(SCCN(C)C(=O)c2cn([C@H]3CC[C@@H](N)CC3)nn2)cc1`, the “Percent Effect” value was 1.127%.
For `O=C(c1ccccc1N1CCOCC1)N1CCCC1Cn1cccn1` (stereo not given), the “Percent Effect” value was -6.576%.
`CC(=O)N1Cc2ccccc2C[C@H]1C(=O)N(C)Cc1ccccn1` was tested, and the “Percent Effect” value was -7.664%.
For `Cc1nc(CCNC(=O)NCc2cccc(N(C)C)n2)cs1`, the “Percent Effect” value was 98.24%.
`Cc1nn(C)c(C)c1C1CCCN1Cc1nc2ccccc2o1` (stereo not given) was tested, and the “Percent Effect” value was 33.14%.
For `CN1CCOC[C@H]1c1nc(C(C)(C)C)c[nH]1`, the “Percent Effect” value was 12.45%.
With `Cc1cc(N2CCCC(O)CC2)n2nc(C)c(C)c2n1` (stereo not given) the “Percent Effect” value was -2.095%.
For `Cc1cnn(C2CN(CC(O)c3ccc4c(c3)OCCO4)C2)c1` (stereo not given), the “Percent Effect” value was -3.679%.
